Compound activity deposited in PubChem by National Center for Advancing Translational Sciences (NCATS).
RE007 growth inh = less growth of the S. pombe RE007 Vpr strain | S. pombe RE007 Vpr strain, BacTiter-Glo ATP luminescence, 24 h | Potency, µM (top dose mostly 92.2 µM), for inactives: top-dose activity change, negative = less growth, actives largely listed as inhibitors | 0.21% of 360,000 active; active means well fitted falling curve with a large enough effect; inconclusive means small, poorly fitted or top-dose-only effect; inactive means no such curve, though single readings can be large or run the other way; further: potency means the concentration at half of the fitted maximal effect; on the % scale 0 is the no-effect control and ±100 the full control effect; nearly all actives have a fitted effect of over 50% in size
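Fission yeast strain RE007, carrying one chromosomally integrated HIV-1 vpr copy, was seeded at OD 0.01 in PMG+AL medium with 23 nL pinned compound. After 24 h at 30 °C and 99% humidity, viability was read by BacTiter-Glo luminescence.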
LmPK inhibitor = inhibitors of Leishmania mexicana pyruvate kinase; Q27686; purified LmPK, Kinase-Glo ATP luminescence, 1 h; Potency, µM (titrated, usually from 57.5 µM), without a hit: top-dose activity change, negative = inhibition, most hits filed as inhibitors; 0.37% of 290,000 active; AID 1721; further: potency means the concentration at half of the fitted maximal effect; on the % scale 0 is the no-effect control and ±100 the full control effect
Target sequence (Q27686 whole entry, looked up): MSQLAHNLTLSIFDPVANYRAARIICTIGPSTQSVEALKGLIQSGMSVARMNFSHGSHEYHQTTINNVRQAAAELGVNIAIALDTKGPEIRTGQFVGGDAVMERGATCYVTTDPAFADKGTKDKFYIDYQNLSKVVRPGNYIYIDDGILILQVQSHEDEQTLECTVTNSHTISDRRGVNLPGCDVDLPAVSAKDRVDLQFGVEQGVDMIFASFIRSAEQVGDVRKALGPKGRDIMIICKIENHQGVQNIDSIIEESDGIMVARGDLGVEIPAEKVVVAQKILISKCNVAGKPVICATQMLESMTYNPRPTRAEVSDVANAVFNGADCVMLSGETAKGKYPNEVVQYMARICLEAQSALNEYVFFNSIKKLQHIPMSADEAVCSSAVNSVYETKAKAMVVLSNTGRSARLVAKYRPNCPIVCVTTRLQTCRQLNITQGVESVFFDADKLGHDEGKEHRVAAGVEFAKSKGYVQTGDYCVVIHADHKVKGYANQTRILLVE
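Kinase-Glo luminescence read after 1 h RT reaction of 0.1 nM LmPK with 0.5 mM PEP and 0.1 mM ADP. Activity scaled between uninhibited and enzyme-free controls.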
FBPA Giardia inh = Giardia lamblia aldolase inhibition; 0.71% of 290,000 active; A8B2U2; Potency, µM (series often up to 59.6 µM), for the others: at the highest dose activity, negative = inhibition, hits mostly inhibitors; AID 2451; purified Giardia FBPA; further: potency means the concentration at half of the fitted maximal effect; on the % scale 0 is the no-effect control and ±100 the full control effect; nearly all actives have a fitted effect of over 55% in size
Target sequence (A8B2U2 whole entry, looked up): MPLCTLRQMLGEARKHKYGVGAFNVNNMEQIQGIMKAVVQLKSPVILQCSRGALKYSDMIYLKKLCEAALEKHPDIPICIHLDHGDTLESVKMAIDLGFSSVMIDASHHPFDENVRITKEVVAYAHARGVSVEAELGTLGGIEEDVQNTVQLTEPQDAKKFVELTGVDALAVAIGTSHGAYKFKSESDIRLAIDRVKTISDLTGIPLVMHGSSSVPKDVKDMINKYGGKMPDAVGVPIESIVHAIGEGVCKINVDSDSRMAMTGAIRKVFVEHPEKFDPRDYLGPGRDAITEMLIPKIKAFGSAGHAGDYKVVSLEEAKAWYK
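Giardia FBPA (40 nM reagent) was preincubated 10 min at RT with compound (up to 57.5 uM final), then substrate plus GAPDH/TPI/NAD/arsenate coupling system with diaphorase/resazurin was added; resorufin fluorescence (525/598 nm) was read after 20 min.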
CHX counter-1 = affects cycloheximide protein synthesis inhibition readout, counter-screen; 12% of 300,000 active; max response, %; AID 2314; cell reporter, cycloheximide protein synthesis inhibition counterscreen; in the data active means max response mostly above about 13%, no sharp cut-off; inactive means mostly below about 14%; further: read at 38.3 µM for the half of the compounds with a filed dose; 0% is about no effect
Shiga inhibitor = inhibitors of Shiga toxin in Vero cells; Vero cells, Shiga toxin protein synthesis inhibition reporter; inhibition, % at 38.7 µM; 9.2% of 290,000 active; AID 2315; in the data active means inhibition mostly above about 28%, no sharp cut-off; inactive means mostly below about 43%; further: 0% is about no effect
TbPYK inhibitor = blocks Trypanosoma brucei pyruvate kinase; Potency, µM (top dose mostly 76.8 µM), inactives show top-dose activity, negative = inhibition, actives largely listed as inhibitors; 0.12% of 410,000 active; Q57TT1; TbPYK enzyme, Kinase-Glo Plus ATP luminescence, 45 min; further: potency means the concentration at half of the fitted maximal effect; on the % scale 0 is the no-effect control and ±100 the full control effect; nearly all actives have a fitted effect of over 50% in size
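Glycolytic pyruvate kinase of T. brucei was incubated with substrate, test compound and 130 uM ADP for 45 minutes at room temperature. Luminescent Kinase-Glo Plus signal was measured after 10 minutes.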
CHX counter-2 = protein synthesis counter-screen activity for Shiga toxin hits; Potency, µM (top dose mostly 38.3 µM), for inactives: at the highest dose activity (activation), most hits filed as activators; 3% of 510 active; shares compounds with Shiga inhibitor; Cycloheximide counterscreen, protein synthesis reporter, Shiga toxin assay; calls by dose curve; further: potency means the concentration at half of the fitted maximal effect; 0% is about no effect
Numbers without * were called inactive; u = inconclusive; x = no result shown; + = active, no number; [ ] = remark or other dose. This excerpt belongs to a sample that is enriched for hits. Unless noted, the call rests on the fitted dose curve; in most records, active means well fitted curve in the direction sought with a large enough effect; inconclusive means small, poorly fitted or top-dose-only effect, or another doubt; inactive means no such curve, though single readings can be large; an effect the other way counts as inactive or inconclusive.

SMILES | RE007 growth inh | LmPK inhibitor | FBPA Giardia inh | CHX counter-1 | Shiga inhibitor | TbPYK inhibitor | CHX counter-2
O=C(Cc1ccccc1)NCC(=O)N1CCCCC1 | 2.7% | -6.0% | -2.4% | 21.4 | 1.7 | 2.1% | x
C(=N\N1CCN(Cc2cccc3ccccc23)CC1)/c1cccs1 | 0.0% | -2.7% | 3.4% | -1.5 | 21.1 | -3.7% | x
CCC(=O)N1CCN(c2ccc(NC(=O)c3ccccc3)cc2)CC1 | 12.5% | -9.7% | 3.9% | 10.3 | 46.9* | -5.8% | u
O=C(Nc1nc(N2C(=O)c3ccccc3C2=O)n(-c2ccccc2)n1)c1ccccc1 | -4.7% | 2.3% | -1.1% | 10.9 | 35.3* | 1.4% | -1.7%
Cc1nn(C)c(C)c1S(=O)(=O)N(CC(=O)N1CCN(c2ccccc2)CC1)c1ccc(C(C)C)cc1 | x | x | x | x | x | -0.2% | x
CC(C)c1nnc(NC(=O)CSc2nc3ccccc3s2)s1 | -10.1% | 3.9% | 5.5% | 3.3 | 50.4* | -13.6% | 1.5%
COc1ccc(-n2ncc3c(NC(C)(C)CO)ncnc32)cc1 | x | x | x | x | x | 0.1% | x
CCOC(=O)c1ccc(NC(=O)Nc2ccn(C)n2)cc1 | 0.7% | -9.8% | 0.6% | 12.7 | 46.6* | -2.6% | u
COc1cc(CN2CCN(CC#Cc3ccccc3)CC2CCO)cc(OC)c1 (stereo unspecified) | -24.1% | -3.5% | 7.0% | 7.6 | 20.5* | -3.2% | -0.9%
COc1cccc2cc(-c3nc(Nc4cccc(C)c4C)sc3C)c(=O)oc12 | x | x | x | x | x | 0.4% | x
O=C(NCCCO)/C(=C\c1ccco1)NC(=O)c1ccco1 | 1.9% | -6.6% | -0.2% | 0.5 | 38.0* | -1.6% | -0.8%
COc1ccccc1C(=O)Nc1nc2nc(C)c(Cc3ccccc3)c(=O)n2[nH]1 | x | x | x | x | x | -14.4% | x
CC(=O)c1cccc(NC(=O)NCc2ccco2)c1 | -8.0% | 1.6% | -3.0% | 12.0 | 11.0 | -0.5% | x
COc1ccc(NC(=O)NNC(=O)c2ccc3ccccc3c2O)c(OC)c1 | 4.7% | 0.0% | 24.8% | -1.7 | 26.7* | -1.0% | 0.2%
CCOC(=O)CCCc1c[nH]c2ccccc12 | -5.7% | -1.7% | 0.7% | 7.8 | 37.9 | -9.2% | x
Oc1c(C(c2ccccc2)N2CCOCC2)sc2nc(-c3ccco3)nn12 (stereo unspecified) | x | x | x | x | x | -5.0% | x
COc1ccc(N/C=C(\C#N)c2nc3ccccc3n2C)c(OC)c1 | -22.8% | 0.4% | 2.8% | -2.0 | 81.3* | 4.6% | u
CC1CCC/C=C/C2CC(O)CC2C(O)/C=C/C(=O)O1 (stereo unspecified) | 2.8% | -2.4% | -0.5% | 4.6 | 40.7* | 0.3% | -7.4%
CN(C)c1ccc(CNC(=O)C2COc3ccccc3C2)cc1 (stereo unspecified) | x | x | x | x | x | 2.8% | x
Cc1ccc(S(=O)(=O)N(CC(=O)Nc2cccnc2)c2cc(Cl)ccc2C)cc1 | x | x | x | x | x | 1.0% | x
COc1ccc(C2=NOC(C(=O)NC(C)C)C2)cc1 (stereo unspecified) | 0.1% | -4.4% | 0.6% | 1.9 | 25.9* | 0.9% | 0.7%
CC(=O)c1ccc2noc(-c3ccc(F)cc3)c2c1 | -6.8% | 1.0% | -0.6% | 12.6 | 51.9* | -19.9% | 2.2%
O=C(COc1cccc(Cl)c1)N1CCC(c2nc3ccccc3s2)CC1 | x | x | x | x | x | 2.3% | x
Cc1nc2n(c(=O)c1CCN1CCC(c3noc4cc(F)ccc34)CC1)CCC[C@@H]2O | x | x | x | x | x | -4.9% | x
Cc1noc(C)c1-c1cncnc1NCc1ccccc1 | x | x | 10.4% | x | x | x | x
SMILES | RE007 growth inh | LmPK inhibitor | FBPA Giardia inh | CHX counter-1 | Shiga inhibitor | TbPYK inhibitor | CHX counter-2
CCC(=O)Nc1ccc(C(=O)NNC(=O)c2ccccc2)cc1 | 12.8% | -0.7% | -0.2% | 0.6 | 31.8* | -1.9% | 1.0%
CC(=O)N1CCc2cc(S(=O)(=O)NC(CC(C)C)C(=O)NCc3ccccc3)ccc21 (stereo unspecified) | x | x | x | x | x | -4.8% | x
COc1ccc2cc(C(=O)NCc3ccccc3)[nH]c2c1 | -2.9% | 8.2% | -7.4% | 12.1 | 31.3* | -22.1% | u
O=C(O)Cn1ccc2ccccc21 | 2.6% | 2.9% | 0.5% | -2.3 | -5.9 | -1.6% | x
Cc1ccc(S(=O)(=O)C(NC(=O)c2ccccc2)=C(Cl)Cl)cc1 | 10.9% | x | x | x | x | -8.3% | x
Nc1ccc(C2=Nc3cccc4cccc(c34)N2)cc1 | 1.5% | -27.7% | 19.7% | 7.7 | 7.1 | -1.5% | x
Cc1sc(NC(=O)C2CCCC2)c(C#N)c1C | -13.7% | 1.9% | -19.0% | 1.3 | 18.9* | -23.6% | 0.7%
CCOc1ccccc1NC(=O)CCS(=O)(=O)c1cccs1 | 2.9% | 6.3% | -12.0% | -3.1 | 125.6* | -8.3% | -1.9%
CCCc1cc(=O)oc2cc(C)cc(OCC(=O)NCc3ccccn3)c12 | -1.4% | 4.7% | -7.4% | 12.3 | 122.4* | 5.8% | -2.9%
O=C1NC2(CCCCC2)N=C1c1ccc(F)cc1 | 9.7% | -1.6% | -10.6% | 2.1 | 30.2 | -4.0% | x
NNC(=O)c1ccc(NS(=O)(=O)c2ccc(Br)cc2)cc1 | x | 4.1% | -2.0% | 2.4 | 28.4* | x | 4.4%
COc1ccc(NC(=O)c2ccccc2[N+](=O)[O-])cc1 | 2.7% | -2.9% | -2.3% | 4.8 | 40.0* | -13.4% | 5.4%
CCN(CC)C(=O)Cn1c(=O)nc(-c2ccccc2F)c2cc(Cl)ccc21 | x | x | x | x | x | 0.0% | x
CCCCSCCCNC(=O)CCCN1C(=O)c2ccccc2Sc2ncccc21 | 1.5% | 5.0% | -2.6% | 1.7 | 32.3* | -7.6% | 5.3%
CC[C@H](C)[C@H](N)C(=O)N[C@H]1CCC(=O)NCC(C(=O)N[C@@H](Cc2ccc(O)cc2)C(=O)N[C@@H](CCCNC(=N)N)C(=O)N[C@@H](CC(C)C)C(=O)N[C@@H](CCCNC(=N)N)C(=O)N[C@@H](Cc2ccc(O)cc2)C(N)=O)NC(=O)[C@@H]2CCCN2C(=O)[C@@H](NC(=O)[C@@H](N)[C@@H](C)CC)CCC(=O)NCC(C(=O)N[C@@H](Cc2ccc(O)cc2)C(=O)N[C@@H](CCCNC(=N)N)C(=O)N[C@@H](CC(C)C)C(=O)N[C@@H](CCCNC(=N)N)C(=O)N[C@@H](Cc2ccc(O)cc2)C(N)=O)NC(=O)[C@@H]2CCCN2C1=O (stereo partly specified) | x | x | -1.7% | -9.6 | 11.4 | x | x
CCCn1c(C)cc(/C=C(\C#N)C(=O)OCC(=O)Nc2ccc(OC)c(Cl)c2)c1C | x | 0.2% | -0.8% | 11.5 | 61.4* | 5.3% | 3.6%
Cc1ccc(NC(=O)N2CCc3c(sc4c3CCCC4)C2c2ccccc2)cc1F (stereo unspecified) | x | x | x | x | x | -9.6% | x
CCN(CC)C(=O)CCCc1c[nH]c2ccccc12 | -0.2% | -0.4% | -7.2% | 9.4 | 52.2* | -0.3% | 5.5%
CCOC(=O)Cn1c(=O)n(C2CCCCC2)c2nc(-c3c(F)cccc3Cl)nc(C(N)=O)c21 | x | x | x | x | x | 4.5% | x
